Measured values taken from PubChem BioAssay AID624246 (National Center for Advancing Translational Sciences (NCATS), 2012).
Screen size: about 370,000 compounds; about 100 (0.027%) were called active. Calls follow the shape of the dose curve; as a rule, active = well fitted inhibition curve with a large enough effect in the polarisation, with a control signal flat; inconclusive = small, poorly fitted or top-dose-only effect, or effect the other way, or a change in a side signal; inactive = no such curve, though single readings can be large or run the other way; the % refers to the polarisation. Only a selection was taken, and actives are over-represented in it overall.

Biological target: Transcriptional regulator ERG (Homo sapiens) (UniProt P11308)
Sequence (P11308 whole entry, looked up): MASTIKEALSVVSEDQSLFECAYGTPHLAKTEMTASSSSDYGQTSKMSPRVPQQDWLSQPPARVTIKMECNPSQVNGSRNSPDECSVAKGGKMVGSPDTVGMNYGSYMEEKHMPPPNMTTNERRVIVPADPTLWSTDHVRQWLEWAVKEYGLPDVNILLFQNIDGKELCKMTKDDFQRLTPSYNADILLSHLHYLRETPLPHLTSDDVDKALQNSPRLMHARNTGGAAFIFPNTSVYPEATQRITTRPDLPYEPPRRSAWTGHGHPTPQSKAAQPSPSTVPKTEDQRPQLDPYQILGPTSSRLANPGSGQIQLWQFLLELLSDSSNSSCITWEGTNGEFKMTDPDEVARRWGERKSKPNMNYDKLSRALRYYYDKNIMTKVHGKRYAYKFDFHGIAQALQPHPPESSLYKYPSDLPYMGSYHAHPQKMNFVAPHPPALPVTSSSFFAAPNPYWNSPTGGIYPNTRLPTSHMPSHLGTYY
Assay: qHTS for Small Molecule Inhibitors of the ERG Ets/DNA interaction; also: % of control where 0% means no effect
Settings: fluorescence polarization, His-ERG Ets domain / labelled DNA; series mostly up to 76.9 µM; FP activity, negative = inhibition: at the top concentration
From the text: The Ets family of proteins is a family of ~30 conserved transcription factors defined by the presence of an ~85 amino acid domain referred to as the Ets domain, which mediates sequence-specific DNA binding to a core DNA element GGAA/T.The Ets family member ERG has been linked to several neoplasms. […] More extensive studies of the effects of over-expression of ERG in prostate cells have recently been carried out and have shown that over-expression of ERG results in increased invasion. […] We will carry out a high throughout screen to identify inhibitors of the interaction between ERG and DNA using a fluorescence polarization (FP) assay with a His-tagged ERG Ets domain and fluorescently-labeled DNA probes to develop small molecule inhibitors of this interaction as probes to test this hypothesis and lay the groundwork for the development of targeted therapies against ERG. NIH Molecular Libraries Probe Production Network [MLPCN] NIH Chemical Genomics Center [NCGC] Grant: NS066464 PI Name: John Bushweller, University of Virgina
1.5 ul of protein solution (1 uM ERG domain in 300mM KCl, 50mM Tris-HCl, 1mM EDTA, 1mM DTT, pH 7.5); 20 nl Control plate and compound library plate; 1.5 ul mixture of 5 nM Fluorescein-DNA and 100nM Texas-615-DNA solution in same buffer as above solution; measure fluorescence polarization sequentially for fluorescein (Excitation = 480 nm, Emission = 535s, 535p nm) and Texas red (Excitation = 555 nm, Emission = 632s, 632p nm).

FP activity, negative = inhibition, inactive:
CCc1nnc2c3ccccc3nc(N3CCN(c4ccc(C)cc4C)CC3)n12 -1.84%, CCN1C(=O)c2ccccc2S(=O)c2ccc(C(=O)NCc3ccc(F)cc3)cc21 (configuration not stated) -4.21%, CC(=O)c1c(C)n(S(=O)(=O)c2ccc(Cl)cc2)c2ccc(NS(=O)(=O)c3ccc(Cl)cc3)cc12 -4.05%, CCN(CCCNC(=O)c1cc(Nc2ccc(OC)cc2)nc2ccccc12)c1cccc(C)c1 11.4%, Cc1ccc(-n2ncc(C(=O)N(C)Cc3ccccc3)c2-n2cccc2)cc1 -2.68%, COc1ccc(OC)c(CNC(=O)Cn2nc(C)c3c(C)n(-c4ccccc4)nc3c2=O)c1 3.15%, COc1cc(NC(=O)Cn2c(=O)n(Cc3ccco3)c(=O)c3oc4ccccc4c32)cc(OC)c1 7.39%, CCCc1nn2c(=O)cc(COC(=O)c3ccc(NC(=O)COc4ccc(F)cc4)cc3)nc2s1 3.44%, Cc1cccc(NC(=O)CSc2nnc(CNC(=O)c3cccc(C)c3)n2-c2ccccc2)c1 4.19%, COc1ccc(NC(=O)CCCc2nnc3n(CCC(C)C)c(=O)c4sccc4n23)c(OC)c1 3.52%, COc1cccc(-c2nnc(SCC(=O)N3CCC(C)CC3)o2)c1 1.34%, Fc1ccccc1Oc1ncnc2c1oc1ccccc12 -0.355%, Cc1ccc(C)c(Nc2nnc(-c3ccc(C)c(S(=O)(=O)N4CCCCC4)c3)c3ccccc23)c1 0.916%, COc1cccc(N=C2SC(C(=O)Nc3cccc(Cl)c3)CC(=O)N2C)c1 (configuration not stated) -5.94%, Cc1nnc(NC(=O)CSc2nc3c([nH]c4ccccc43)c(=O)n2-c2cccc(Cl)c2)s1 -4.44%, COc1ccc(C(=O)NCC(c2ccc(N(C)C)cc2)N2CCc3ccccc32)c(OC)c1 (configuration not stated) 2.3%, CCOc1ccc(-c2nonc2NC(=O)c2oc3ccc(C)cc3c2C)cc1OCC 0.0958%, O=C(CSc1n[nH]c(-c2ccccc2)n1)N1CCCCC1 8.6%, COc1ccccc1CNC(=O)CCCn1c(=O)c2ccccc2n(CC(=O)Nc2ccc(C)cc2Cl)c1=O 9.36%, CC(C)CCNC(=O)CSc1nc2ccccc2nc1Cc1ccc(Cl)cc1 -16.9%, CCC1(C)CC(=O)c2c(ccc3oc(C(=O)Nc4ccc(C(C)=O)cc4)c(C)c23)O1 (configuration not stated) -5.73%, Cc1c(NC(=O)Nc2ccc(F)c(Cl)c2)c(=O)n(-c2ccccc2)n1C -5.55%, CC1CCN(C(=O)Cn2c(=O)n(-c3ccc(Cl)cc3)c(=O)c3c4c(sc32)CCC4)CC1 4.19%, COC(=O)c1scc(-c2ccccc2)c1S(=O)(=O)Nc1ccccc1 0.898%, O=C(CSc1nc(Nc2ccc(F)c(F)c2)c2ccccc2n1)c1ccc(Cl)cc1 3.88%, Cc1ccccc1OCCSc1nc2ccc(NC(=O)c3ccco3)cc2s1 -2.16%, COc1ccccc1CN1CCC(CNC(=O)c2cnn(-c3ccccc3Cl)c2C2CCN(C(=O)OC(C)(C)C)CC2)CC1 2.12%, Cc1ccc(CNC(=O)CSc2c3c(nc4cc(Cl)ccc24)CCCC3)cc1 -0.34%, CCC1=Nc2cc(C(=O)NCCCOC(C)C)ccc2Sc2ccc(C)cc21 -0.0425%, COc1ccccc1-c1cc2nc(C)c(CCC(=O)O)c(C)n2n1 -0.16%, COC(=O)c1sccc1S(=O)(=O)N(CC(=O)Nc1ccc(C)c(F)c1)c1ccc(C)c(C)c1 2.23%, CC(=O)Nc1ccc(NC(=O)CSc2nnc3c4cc(Br)ccc4n(C)c3n2)cc1 0.14%, CC(C)Cn1c(=O)c2ccccc2n2c(CCC(=O)N3CCN(c4cccc(Cl)c4)CC3)nnc12 1.77%, CC1=C(C(=O)N2CCN(c3cccc(C(F)(F)F)c3)CC2)C2(CCCCC2)OC1=O 8.81%, CCOc1cccc(CC(=O)N2CCc3c([nH]c4ccccc34)C2c2ccc(F)cc2)c1OCC (configuration not stated) 1.73%, Cc1cccc(NC(c2cccc(F)c2)c2ccc3ccc(C)nc3c2O)n1 (configuration not stated) -6.48%, CCc1ccc(CN(Cc2ccco2)C(=O)c2ccccc2Cl)cc1 1.74%, CCOc1ccc(C2C(=O)N(C3CCCCC3)CC(=O)N2CCC2=CCCCC2)cc1OC (configuration not stated) -1.03%, CCOc1ccc(-c2cc3nc(C4CCN(C(=O)OC(C)(C)C)CC4)c(C(=O)Nc4ccc(C(=O)OC)cc4)cn3n2)cc1 5.08%, Cc1nn2c(=O)cc(COC(=O)CNC(=O)c3ccc(F)cc3)nc2s1 -9.84%, CC(=O)Nc1ccc(NC(=O)c2cc3sccc3n2Cc2ccc(F)cc2)cc1 2.87%, Cc1cccc(N2CCN(C(=O)c3cnc(N4CCCC4)nc3C)CC2)c1C -2.02%, CCc1ccc(C(=O)CC2(O)C(=O)N(CCc3ccccc3)c3ccc(Br)cc32)cc1 (configuration not stated) -0.514%, COc1ccc(Br)cc1C1CC(=O)Nc2c1c(C)nn2-c1nc(C)cc(C)n1 (configuration not stated) -7.83%, O=C(CSc1nc(=O)[nH]c2c1CCCC2)Nc1cc(C(F)(F)F)ccc1Cl -2.51%, Cc1cc(O)c(C(c2ccccc2)N2CCN(c3ccccc3F)CC2)c(=O)n1Cc1ccco1 (configuration not stated) -1.43%, Cc1ccc(NC(=O)c2nc(S(=O)(=O)Cc3cccc(C)c3)ncc2Cl)cc1 1.14%
